Assay results: PubChem BioAssay (Tox21)
Results filed as inconclusive are left out. A call without a number means that no potency is given here. The source made the active and inactive calls. The call rests on the fitted dose curve.

Biological target: Beta-2 adrenergic receptor (Homo sapiens) (UniProt P07550)
Test: Adrenergic beta2 receptor (ADRB2) small molecule antagonists, cell-based qHTS assay (AID 1963592); further: nearly all actives have a fitted effect of over 50% in size
Details: CHO-ADRB2 cells, isoproterenol-stimulated cAMP HTRF ratio, 0.5 h; series mostly up to 92.4 µM
Description: U.S. Tox21 Program National Center for Advancing Translational Sciences [NCATS] Division of Preclinical Innovation [DPI] U.S. Environmental Protection Agency [EPA] National Institutes of Environmental Health Sciences [NIEHS] National Toxicology Program [NTP] U.S. Food and Drug Administration [FDA] Tox21 Assay Overview: Beta adrenergic receptors (Beta-ARs) belong to the G-protein coupled receptor (GPCR) superfamily, includes three subtypes - beta1, beta2, and beta3. Beta1-AR is the predominant receptor subtype expressed in the heart, and beta2-AR is expressed in the kidney, lung, blood vessel and in the heart, and beta3 is found in the adipocytes. Beta1 and 2 ARs couple to Gs protein and elevate cyclic adenosine mono phosphate (cAMP), which activates protein kinase A and leads to the downstream signaling responsible for the physiological actions. Beta-AR agonists or antagonists are the most prescribed therapeutic agents for heart failure and asthma, and these were one of the first target receptors for the rational drug design. Tox21 10K compound library was screened using the cAMP-Gs dynamic assay (Cisbio Bioassays, Shelton, CT) to identify agonists/antagonists of the Gs-coupled human adrenergic, beta2 receptor (ADRB2) in the CHO-ADRB2 cell line (Codex BioSolutions, Inc. Gaithersburg, MD), which stably over-expresses ADRB2. The principle of cAMP-Gs dynamic assay is based on HTRF technology, which facilitates the fluorescence resonance energy transfer (FRET) between donor Europium cryptate and acceptor d2-labeled cAMP. The cAMP generated within cells competes with the red acceptor, d2-labled cAMP, for binding to the monoclonal anti-cAMP-cryptate (Europium donor). An increase in intracellular cAMP leads to the disruption of FRET signal, and the signal is inversely proportional to the cAMP concentration. Propranolol HCl (Sigma-Aldrich, St. Louis, MO) was used as a positive control in the screening.
Tox21 Assay Protocol Summary: CHO-ADRB2 cells were dispensed at 1,000/well in 4uL assay medium into white/solid 1536-well plates (Greiner Bio-One North America Inc., Monroe, NC) using a Multidrop Combi dispenser (ThermoFisher Scientific, Waltham, MA). The assay plates were incubated at 37C and 5% CO2 for an overnight (18-20hr). Then positive control and test compounds dissolved in DMSO were transferred to the assay plates at 23nL using a Pintool station (Wako, San Diego, CA). Following the compound and positive control transfer, 1uL agonist-stimulation mix containing 1nM Isoproterenol HCl, 100uM IBMX and 25uM Ro-20-1724 was added to each well of the assay plates using BioRAPTR Flying Reagent Dispenser (FRD, Beckman Coulter, Brea, CA). The assay plates were incubated at room temperature for 0.5hr. Then 2.5ul each d2-labled cAMP and anti-cAMP-cryptate solutions were added separately to each well of the assay plates using an FRD and the assay plates were incubated at room temperature for 1hr. The fluorescence signal was measured at two different wavelengths (665nm and 615nm) using an Envision plate reader (Perkin Elmer, Shelton, CT). Data were expressed as the ratio of 665 nm/615 nm.
Potency means the concentration at half of the fitted maximal effect.

Chain of Beta-2 adrenergic receptor (Homo sapiens) (P07550 whole entry, looked up): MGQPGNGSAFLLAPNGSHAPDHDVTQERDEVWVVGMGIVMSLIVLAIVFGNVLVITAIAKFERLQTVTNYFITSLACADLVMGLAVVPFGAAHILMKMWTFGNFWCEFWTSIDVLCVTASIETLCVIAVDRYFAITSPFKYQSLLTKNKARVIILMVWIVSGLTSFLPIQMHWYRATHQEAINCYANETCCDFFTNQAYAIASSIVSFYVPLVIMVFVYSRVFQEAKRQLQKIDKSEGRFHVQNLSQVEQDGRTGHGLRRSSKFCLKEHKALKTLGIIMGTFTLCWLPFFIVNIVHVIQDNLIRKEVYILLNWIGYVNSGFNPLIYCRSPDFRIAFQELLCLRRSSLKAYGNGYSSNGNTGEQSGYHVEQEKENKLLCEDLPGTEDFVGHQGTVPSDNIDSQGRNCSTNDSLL

SMILES | Potency | activity change, negative = inhibition
COc1cc2c(cc1OC)C(=O)C(CC1CCN(Cc3ccccc3)CC1)C2 (stereo not given) | 18.8 µM (active) | 
C=CCn1c(=O)n([C@@H]2O[C@H](CO)[C@@H](O)[C@H]2O)c2nc(N)[nH]c(=O)c21 | inactive | 
CC(C)=CC(=O)O | inactive | 
C=C1CC[C@H](O)C/C1=C\C=C1/CCC[C@]2(C)[C@@H]([C@H](C)CCCC(C)C)CC[C@@H]12 | inactive | 
CN(C)CCOC1=Cc2ccccc2Sc2ccc(Cl)cc21 | inactive | 
c1ccc(CCCc2ccccn2)cc1 | inactive | 
CCCCCCCCCCCCCCCCOS(=O)(=O)O | inactive | 
Clc1cc(Cl)nc(Cl)n1 | inactive | 
CC1(N)CCC(C(C)(C)N)CC1 (stereo not given) | inactive | 
C[C@H](CCC(=O)NCC(=O)O)[C@H]1CC[C@H]2[C@@H]3[C@H](O)C[C@@H]4C[C@H](O)CC[C@]4(C)[C@H]3C[C@H](O)[C@]12C | inactive | 
CN1CC(=O)NC1=N | inactive | 
C=C(C)CCCC | inactive | 
CC(=O)OCC(=O)[C@@]1(O)CC[C@H]2[C@@H]3CCC4=CC(=O)C=C[C@]4(C)[C@@]3(F)[C@@H](O)C[C@@]21C | inactive | 
COc1ccccc1Oc1c(NS(=O)(=O)c2ccc(C(C)(C)C)cc2)nc(-c2ncccn2)nc1OCCO | inactive | 
CN1CCC[C@@H]1Cc1c[nH]c2ccc(CCS(=O)(=O)c3ccccc3)cc12 | inactive | 
SC1CCCCC1 | inactive | 
CN1CN(C)CN(C)C1 | inactive | 
CC(C)NCCCC1(C(N)=O)c2ccccc2-c2ccccc21 | inactive | 
COc1ncnc(NS(=O)(=O)c2ccc(N)cc2)c1OC | inactive | 
CNCCc1ccccn1 | inactive | 

SMILES | Potency | activity change, negative = inhibition
COc1cc(C)ccc1O | inactive | 
C#Cc1ccc(-c2ccccc2F)cc1 | inactive | 
O=c1[nH]cnc2nc[nH]c12 | inactive | 
Cc1ccc2oc(CN(Cc3ccccc3)C(=O)Nc3c(F)cc(F)cc3F)c(-c3ccc(Cl)cc3)c2c1 | inactive | 
OC[C@@H](O)C(O)[C@@H](O)CO (stereo not given in full) | inactive | 
COc1cc(CNC(=O)CCCC/C=C/C(C)C)ccc1O | inactive | 
Clc1cc(Cl)cc(Cl)c1 | inactive | 
CC(=O)c1ccc2ccc3ccccc3c2c1 | inactive | 
COc1ccc(Nc2ccc(OC)cc2)cc1 | inactive | 
Cc1ccnc(NS(=O)(=O)c2ccc(N)cc2)n1 | inactive | 
CCCCCO | inactive | 
C[C@]1(Cn2ccnn2)[C@H](C(=O)O)N2C(=O)C[C@H]2S1(=O)=O | inactive | 
CCCC[P+](C)(CCCC)CCCC | inactive | 
CCCCC(CC)COC(=O)CC#N (stereo not given) | inactive | 
O=C(O)c1cccc(O)c1 | inactive | 
CC(=O)CCc1ccc(O)cc1 | inactive | 
CN1C[C@@H]2C[C@H]1CN2c1cc2c(cc1F)c(=O)c(C(=O)O)cn2C1CC1 |  | -1.81% [at 19 µM] (inactive)
Nc1ccccc1S(=O)(=O)c1ccccc1 | inactive | 
OCC(CO)(CO)COCC(CO)(CO)CO | inactive | 
CCc1cc(S(=O)(=O)O)c2cc(C(C)C)cccc1-2 | inactive | 
